The nature of experiment [1]: qHTS assay for measurement of the activity of small molecule inhibitors on Zika virus induced Caspase-3 activity in human iPSC derived neural progenitor cells (hNPCs) (AID 1224857). Also: nearly all actives have a fitted effect of over 65% in size. The gist of the method:
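Cells were plated at 350 per well and grown 16 to 20 hours. Compound pretreatment lasted one hour, after which ZIKV (2 FFU/cell) was added for 6 hours. Percent inhibition was normalized between uninfected and infected controls.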
Background: Quantitative high-throughput screening tests each substance at several concentrations.

The nature of experiment [2]: qHTS assay to identify small molecule inhibitors of chordoma cells - UCH-2 (AID 1259356). Also: series mostly up to about 46 µM.
Experiment [3] is described as follows: P-glycoprotein substrates identified in KB-8-5-11 adenocarcinoma cell line, qHTS therapeutic library screen (AID 1346987). Also: nearly all actives have a fitted effect of over 65% in size. Also: potency is read from the fitted curve at half-maximal effect. The gist of the method: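 Luminescence from CellTiter-Glo, read 5 min after addition, quantified survival of KB-8-5-11 (P-gp-overexpressing) cells exposed to compounds for 72 h. AC50 was derived from concentration-response curves.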
Experiment [4] deals with Atrial natriuretic peptide receptor 2 (Homo sapiens) (UniProt P20594). In words: Natriuretic polypeptide receptor (hNpr2) antagonism - Pilot subtype selectivity assay (AID 1347050; calls by dose curve). Summed up: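 Luminescence from a genetically encoded cGMP luciferase biosensor in hNpr2-expressing HEK293 cells is read before and 20 min after adding 1 nM hNppC. Test compounds, in interplate 1:5 titrations, are added 30-50 min ahead of the agonist.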
Sequence of Atrial natriuretic peptide receptor 2 (Homo sapiens) (P20594 whole entry, looked up): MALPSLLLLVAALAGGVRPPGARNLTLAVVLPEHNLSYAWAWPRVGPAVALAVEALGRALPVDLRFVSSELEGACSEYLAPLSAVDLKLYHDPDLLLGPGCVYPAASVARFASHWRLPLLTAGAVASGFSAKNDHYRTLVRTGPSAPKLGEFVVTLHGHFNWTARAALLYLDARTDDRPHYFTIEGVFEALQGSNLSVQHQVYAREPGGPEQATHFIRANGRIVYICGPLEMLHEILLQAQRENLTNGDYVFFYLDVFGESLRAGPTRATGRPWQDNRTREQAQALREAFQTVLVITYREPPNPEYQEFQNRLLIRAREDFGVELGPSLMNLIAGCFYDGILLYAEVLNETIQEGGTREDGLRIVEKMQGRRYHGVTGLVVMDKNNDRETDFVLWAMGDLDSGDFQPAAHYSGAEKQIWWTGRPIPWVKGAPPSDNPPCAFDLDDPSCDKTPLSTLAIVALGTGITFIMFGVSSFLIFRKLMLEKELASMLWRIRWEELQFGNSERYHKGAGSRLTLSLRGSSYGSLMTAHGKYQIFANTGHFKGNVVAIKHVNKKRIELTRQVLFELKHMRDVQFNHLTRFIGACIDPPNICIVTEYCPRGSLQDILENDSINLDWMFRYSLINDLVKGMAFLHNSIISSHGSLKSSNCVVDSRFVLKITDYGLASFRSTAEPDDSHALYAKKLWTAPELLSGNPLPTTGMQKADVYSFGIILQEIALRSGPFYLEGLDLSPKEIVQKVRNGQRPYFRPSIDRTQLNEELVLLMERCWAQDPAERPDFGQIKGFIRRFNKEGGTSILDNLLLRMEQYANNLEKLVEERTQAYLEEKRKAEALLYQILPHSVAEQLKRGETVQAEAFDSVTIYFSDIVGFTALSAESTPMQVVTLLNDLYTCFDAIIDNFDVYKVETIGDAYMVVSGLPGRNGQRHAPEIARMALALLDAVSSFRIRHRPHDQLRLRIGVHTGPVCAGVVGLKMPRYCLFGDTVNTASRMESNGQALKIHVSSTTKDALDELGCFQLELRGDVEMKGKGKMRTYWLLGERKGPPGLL

Experiment [5] is described as follows: NS1 protein of Zika virus - qHTS assay to identify small molecule inhibitors in human HEK 293 cells (AID 1347053). Also: series mostly up to about 46 µM; nearly all actives have a fitted effect of over 55% in size. Summed up:
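In this cell-based screen, HEK 293 cultures received compound for one hour before Zika MR766 at MOI = 0.5. NS1 was quantified 24 hours later by TR-FRET, normalized to virus-free wells and infected wells.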

The target of experiment [6] is T1, Tyrosine-protein phosphatase non-receptor type substrate 1 (Homo sapiens) + Leukocyte surface antigen CD47 (Homo sapiens) (UniProt P78324+Q08722). In words: CD47-SIRPalpha protein protein interaction - LANCE assay qHTS validation (AID 1347057; active = well fitted curve in the direction sought with a large enough effect in the signal ratio, with a control signal flat, not every such curve was filed as active; the % refers to the signal ratio; also: series mostly up to about 38 µM). Summed up: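 Inhibition of soluble CD47/SIRPalpha ectodomain association by titrated compounds, measured as 665/615 nm time-resolved FRET ratio after sequential 30 min room-temperature incubations.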
T1 sequence (P78324 whole entry, looked up, the tested form may be a part): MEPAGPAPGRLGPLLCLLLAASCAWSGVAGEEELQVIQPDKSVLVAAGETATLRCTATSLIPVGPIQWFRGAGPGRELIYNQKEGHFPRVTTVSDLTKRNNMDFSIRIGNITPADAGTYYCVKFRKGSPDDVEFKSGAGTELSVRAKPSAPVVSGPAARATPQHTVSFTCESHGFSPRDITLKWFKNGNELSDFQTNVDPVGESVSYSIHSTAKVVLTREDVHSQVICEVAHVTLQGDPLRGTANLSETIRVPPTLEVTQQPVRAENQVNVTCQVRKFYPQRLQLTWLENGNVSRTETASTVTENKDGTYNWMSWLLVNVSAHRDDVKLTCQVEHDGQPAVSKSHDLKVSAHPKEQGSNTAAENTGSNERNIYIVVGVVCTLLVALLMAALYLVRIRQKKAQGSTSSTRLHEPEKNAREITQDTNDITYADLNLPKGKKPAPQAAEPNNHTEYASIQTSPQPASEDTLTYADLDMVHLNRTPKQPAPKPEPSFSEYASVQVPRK
T1 sequence (Q08722 whole entry, looked up, the tested form may be a part): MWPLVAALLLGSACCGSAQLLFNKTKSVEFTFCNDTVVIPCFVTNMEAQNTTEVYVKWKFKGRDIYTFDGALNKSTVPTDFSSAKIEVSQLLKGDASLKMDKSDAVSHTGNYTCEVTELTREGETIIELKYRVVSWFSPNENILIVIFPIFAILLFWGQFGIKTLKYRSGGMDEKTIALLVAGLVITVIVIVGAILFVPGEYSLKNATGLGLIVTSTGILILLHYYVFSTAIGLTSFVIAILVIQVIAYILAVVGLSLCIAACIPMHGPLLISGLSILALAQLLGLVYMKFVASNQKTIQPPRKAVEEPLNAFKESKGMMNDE

Experiment [7] addresses T1, Tyrosine-protein phosphatase non-receptor type substrate 1 (Homo sapiens) + Leukocyte surface antigen CD47 (Homo sapiens). The experiment in a line: CD47-SIRPalpha protein protein interaction - HTRF assay qHTS validation (AID 1347058; active = well fitted curve in the direction sought with a large enough effect in the signal ratio, not every such curve was filed as active; the % refers to the signal ratio; also: series mostly up to about 38 µM). Summed up:
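Soluble extracellular domains (6His-CD47, Avi-tag-biotinylated SIRPalpha) in PBS pH 7.4 with 0.05% IGEPAL CA-630. Compounds were preincubated 30 min at RT with CD47 and anti-His-Eu, then SIRPalpha and SAV-XL665 were added. TR-FRET 665/615 ratio.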
A general note: TR-FRET usually uses a lanthanide donor and a delayed reading to cut background.

Experiment [8] has the same target. In words: CD47-SIRPalpha protein protein interaction - Alpha assay qHTS validation (AID 1347059).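 Also: bead proximity luminescence from CD47 binding SIRPalpha after compound preincubation with SIRPalpha.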 Also: potency is read from the fitted curve at half-maximal effect. Summed up:
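SIRPalpha-biotin 25 nM + cpd, 30 min RT, dark; add CD47-His 12.5 nM, 30 min; add Ni-NTA/SAV beads 10 ug/mL, 30 min; AlphaScreen. Buffer PBS pH 7.4 + 0.05% IGEPAL CA-630. Non-biotinylated SIRPalpha as control inhibitor.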

Experiment [9] concerns the target Parathyroid hormone/parathyroid hormone-related peptide receptor (Homo sapiens) (UniProt Q03431). In words: qHTS for PTHR1 Agonists: Optimization Screen against the NCGC LOPAC library (AID 1347079).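 Also: GloSensor cAMP luminescence in HEK-293 GP2 cells expressing human PTHR1 with IBMX.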 The gist of the method: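 HEK-293 GP2 cells, PTHR1 + GloSensor cAMP; 3000 cells/well, o/n. Luciferin + IBMX 0.5mM each (stock), 1 hr 37C. Cpd titration, 1 hr 37C. Lum after 15 min RT. Ctrl M-PTH(1-15) top 10uM.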

Experiment [10] is described as follows: qHTS assay to identify small molecule inhibitors of chordoma cells - UCH-1 (AID 1259355). Also: nearly all actives have a fitted effect of over 55% in size. The gist of the method: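 Screening used approved and investigational drugs in 15-point titration against 800 seeded cells per well. A fixed combination of auranofin with camptothecin, doxorubicin, rubitecan and topotecan followed compound addition, and growth was scored by CellTiter-Glo after 48hr.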

Experiment [11] is described as follows: qHTS of pediatric cancer cell lines to identify multiple opportunities for drug repurposing: Primary screen for TC32 cells (AID 1347089). Also: nearly all actives have a fitted effect of over 60% in size. The gist of the method: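 In the primary qHTS, MIPE compounds were tested at 11 concentrations (0.78 nM to 46 µM) and NPC compounds at 8 (0.59 nM to 46 µM) on TC32 cells for 48 h. CellTiter-Glo luminescence gave viability.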

In experiment [12] the target is Atrial natriuretic peptide receptor 1 (Homo sapiens) (UniProt P16066). In words: Natriuretic polypeptide receptor (hNpr1) antagonism - Pilot screen (AID 1347049; calls by dose curve;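 also: agonist-evoked cGMP luminescence read 20 min after hNppA addition; series mostly up to about 58 µM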). The gist of the method: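 cGMP-sensor HEK293/hNpr1 cells, 1500/well, plated overnight at 37C. 2% GloSensor reagent, 2 h RT. Compound (23 nL pin transfer) 30 min RT, baseline luminescence pre-read. 0.1 nM hNppA, 20 min RT, post-read.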
Sequence of Atrial natriuretic peptide receptor 1 (Homo sapiens) (P16066 whole entry, looked up): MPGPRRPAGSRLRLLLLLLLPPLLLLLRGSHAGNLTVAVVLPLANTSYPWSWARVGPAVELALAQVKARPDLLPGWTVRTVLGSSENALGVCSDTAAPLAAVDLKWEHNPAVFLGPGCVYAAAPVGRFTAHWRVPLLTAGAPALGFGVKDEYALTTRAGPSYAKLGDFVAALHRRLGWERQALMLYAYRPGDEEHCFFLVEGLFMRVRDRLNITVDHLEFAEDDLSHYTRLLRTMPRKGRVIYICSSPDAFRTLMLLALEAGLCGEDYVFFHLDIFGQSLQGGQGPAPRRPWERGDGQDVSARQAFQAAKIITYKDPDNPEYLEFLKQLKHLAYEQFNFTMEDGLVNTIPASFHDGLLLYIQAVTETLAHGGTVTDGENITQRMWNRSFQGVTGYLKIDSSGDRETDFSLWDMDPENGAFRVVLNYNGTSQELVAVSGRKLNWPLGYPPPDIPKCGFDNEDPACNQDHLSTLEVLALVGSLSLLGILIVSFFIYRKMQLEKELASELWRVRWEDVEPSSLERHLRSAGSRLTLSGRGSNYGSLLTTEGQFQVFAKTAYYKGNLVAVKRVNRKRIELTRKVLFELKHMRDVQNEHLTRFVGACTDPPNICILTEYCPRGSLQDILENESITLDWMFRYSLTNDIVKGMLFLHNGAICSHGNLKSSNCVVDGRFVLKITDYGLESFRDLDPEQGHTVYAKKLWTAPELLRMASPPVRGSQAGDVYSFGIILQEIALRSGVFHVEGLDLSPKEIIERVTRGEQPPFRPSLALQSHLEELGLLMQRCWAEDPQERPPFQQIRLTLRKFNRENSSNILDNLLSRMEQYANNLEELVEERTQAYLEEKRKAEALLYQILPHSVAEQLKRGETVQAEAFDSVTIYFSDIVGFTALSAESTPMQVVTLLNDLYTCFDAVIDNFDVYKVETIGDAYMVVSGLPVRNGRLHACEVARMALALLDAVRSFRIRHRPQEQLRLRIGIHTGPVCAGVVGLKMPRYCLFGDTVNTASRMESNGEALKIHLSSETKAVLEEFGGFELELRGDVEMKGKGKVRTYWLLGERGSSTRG

Records with an inconclusive call do not appear. Activity calls are given as the source filed them. Unless noted, calls follow the shape of the dose curve; as a rule, active = well fitted curve in the direction sought with a large enough effect; inconclusive = small, poorly fitted or top-dose-only effect, or another doubt; inactive = no such curve, though single readings can be large; an effect the other way counts as inactive or inconclusive.

Sequence of Parathyroid hormone/parathyroid hormone-related peptide receptor (Homo sapiens) (Q03431 whole entry, looked up): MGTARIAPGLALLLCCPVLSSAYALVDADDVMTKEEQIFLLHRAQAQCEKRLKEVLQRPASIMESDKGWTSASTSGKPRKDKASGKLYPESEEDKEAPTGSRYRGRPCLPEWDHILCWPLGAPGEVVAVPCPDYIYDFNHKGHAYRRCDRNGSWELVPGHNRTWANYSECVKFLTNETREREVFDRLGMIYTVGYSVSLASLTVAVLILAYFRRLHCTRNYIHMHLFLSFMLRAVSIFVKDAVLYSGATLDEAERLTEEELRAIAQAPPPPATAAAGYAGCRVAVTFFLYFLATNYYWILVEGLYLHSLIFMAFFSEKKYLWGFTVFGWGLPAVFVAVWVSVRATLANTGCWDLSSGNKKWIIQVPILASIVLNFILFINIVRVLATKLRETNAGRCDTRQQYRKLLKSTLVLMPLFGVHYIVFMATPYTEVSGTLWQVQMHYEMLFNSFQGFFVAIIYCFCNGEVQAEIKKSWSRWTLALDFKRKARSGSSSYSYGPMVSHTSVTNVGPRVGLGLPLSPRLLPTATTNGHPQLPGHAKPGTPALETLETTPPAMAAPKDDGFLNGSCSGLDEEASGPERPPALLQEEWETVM

In the case of `C[N+]1(CCCCC[N+]2(C)CCCC2)CCCC1`, the outcome in experiment [1], in experiment [4], in [6], in experiment [7] and in [9] was inactive. For the same compound, the Potency result in experiment [2], in experiment [3], in [5] and in experiment [8] was “inactive” in each case.

With `COc1ccc(/C=C/C(=O)c2ccc(OC)cc2OC)cc1`, the compound was classed as inactive in experiment [1]. Moreover, the Potency result in experiment [10], in experiment [2], in [5] and in experiment [11] was “inactive” in each case.

Take `O=C(O)CNC(=O)c1ccccc1`: in experiment [1], the compound was classed as inactive. For the same compound, the Potency result in [2], in [3], in experiment [5] and in [11] was “inactive” each time.

Regarding `CCCCOc1ccc(C(=O)CCN2CCCCC2)cc1`, the compound was called inactive in experiment [1]. In addition, the Potency result in experiment [10], in experiment [5] and in [11] was “inactive” each time.

With `CC(C)=CCC1C(=O)N(c2ccccc2)N(c2ccccc2)C1=O`, the outcome in experiment [1] was inactive. For the same compound, the Potency result in experiment [2], in [5] and in [11] was “inactive” in each case.

For `CC(O)(P(=O)(O)O)P(=O)(O)O`, the compound was called inactive in [1]. Besides, the Potency result in experiment [2], in [3], in experiment [5] and in [11] was “inactive” each time.

With `CC(C)N=C(N)/N=C(\N)Nc1ccc(Cl)cc1`, the result in experiment [1] was inactive. Moreover, the Potency entry in experiment [2], in [3], in [5] and in experiment [11] was “inactive” each time.

Regarding `O=C1c2ccccc2C(=O)C1c1ccccc1`, the compound was called inactive in experiment [1]. Also, the Potency entry in [2], in experiment [3], in experiment [5] and in experiment [11] was “inactive” each time.

Regarding `CN(C)CCOc1ccccc1Cc1ccccc1`, the outcome in experiment [1] was inactive. Further, the Potency result in experiment [2], in [3], in experiment [5] and in experiment [11] was “inactive” each time.

On to `CN(C)CC/C=C1/c2ccccc2COc2ccc(CC(=O)O)cc21`, for which the compound was classed as inactive in experiment [1]. Besides, the Potency entry in experiment [10], in experiment [3], in experiment [5] and in experiment [11] was “inactive” each time.

With `CN1CCC(=C2c3ccccc3Sc3ccccc32)CC1`, the compound was called inactive in experiment [1]. Besides, the Potency result in experiment [10], in experiment [2], in experiment [5] and in experiment [11] was “inactive” each time. Moreover, the Potency in [3] is 9.2 µM (active).

Turning to `COc1cc2c(cc1OC)[C@@H]1CC(=O)[C@@H](CC(C)C)CN1CC2`, the call in experiment [1] was inactive. For the same compound, the Potency result in [2], in experiment [5] and in experiment [11] was “inactive” each time.

As to `COc1cccc(CCc2ccccc2OCC(CN(C)C)OC(=O)CCC(=O)O)c1` (stereo not given), the call in experiment [1] was inactive. Besides, the Potency entry in experiment [10], in experiment [5] and in [11] was “inactive” each time.

On to `c1ccc(-c2ccc(C(c3ccccc3)n3ccnc3)cc2)cc1` (stereo not given), for which, in [1], the result was inactive. Further, the Potency entry in experiment [10], in experiment [5] and in [11] was “inactive” throughout.

In the case of `CC1(C)O[C@@H]2C[C@H]3[C@@H]4C[C@H](F)C5=CC(=O)CC[C@]5(C)[C@H]4[C@@H](O)C[C@]3(C)[C@]2(C(=O)CO)O1`, in [1], the outcome was inactive. The Potency entry in [2], in experiment [3], in [5] and in experiment [11] was “inactive” each time.

Regarding `N[C@@H](Cc1cnc[nH]1)C(=O)O`, the compound was called inactive in experiment [1], in experiment [12], in experiment [4], in [6], in experiment [7] and in experiment [9]. Besides, the Potency entry in [10], in experiment [3] and in [5] was “inactive” each time. Moreover, the Potency in experiment [8] was 13.1 µM (active).

For the compound `CC(C)COC(=O)c1ccc(N)cc1`, in [1], the call was inactive. Besides, the Potency entry in experiment [2], in experiment [3], in experiment [5] and in experiment [11] was “inactive” in each case.

For the compound `CCCOC(C(=O)OC1CCN(C)CC1)(c1ccccc1)c1ccccc1`, the call in experiment [1] was inactive. In addition, the Potency entry in [10], in experiment [2], in experiment [5] and in [11] was “inactive” each time.

For the compound `O=S1(=O)c2cccc3cccc(c23)N1CCCN1CCN(c2ccc(F)cc2)CC1`, the call in experiment [1] was inactive. In addition, the Potency entry in experiment [10], in [5] and in [11] was “inactive” throughout.

As to `CCN1CCCC1=O`, the compound was classed as inactive in experiment [1]. The Potency entry in experiment [10], in [2], in experiment [3], in experiment [5] and in [11] was “inactive” throughout.

`Cc1c(C)n(Cc2ccccc2)c2ccc(C(=O)OCCN(C)C)cc12`: the compound was called inactive in [1]. For the same compound, the Potency result in experiment [2], in [5] and in experiment [11] was “inactive” in each case. In addition, the Potency in experiment [3] was 23.1 µM (active).

In the case of `CCCCC(=O)O[C@]1(C(=O)CO)CC[C@H]2[C@@H]3CCC4=CC(=O)CC[C@]4(C)[C@H]3[C@@H](O)C[C@@]21C`, in experiment [1], the call was inactive. Further, the Potency result in [2], in experiment [3], in experiment [5] and in experiment [11] was “inactive” in each case.

For the compound `CNCCC(Oc1ccccc1C)c1ccccc1` (stereo not given), the result in [1], in experiment [4], in [6], in experiment [7] and in experiment [9] was inactive. Besides, the Potency result in experiment [10], in [5] and in experiment [8] was “inactive” in each case.

Take `O=C1OC2(c3ccc(O)cc3Oc3cc(O)ccc32)c2ccccc21`: the outcome in [1] was inactive. Further, the Potency entry in [3], in experiment [5] and in [11] was “inactive” each time.

Regarding `CCCCCCCCCCCCCCCCCC(=O)OCC(O)CO` (stereo not given), the compound was classed as inactive in experiment [1]. The Potency entry in [2], in [3], in experiment [5] and in [11] was “inactive” throughout.

For `CCOc1ccc2nc3cc(N)ccc3c(N)c2c1`, the outcome in experiment [1] was inactive. Moreover, the Potency entry in [3] and in experiment [5] was “inactive” each time.

In the case of `CC(=O)Oc1ccc(C(c2ccc(OC(C)=O)cc2)c2ccccn2)cc1`, in experiment [1], the compound was called inactive. The Potency result in experiment [2], in experiment [3], in experiment [5] and in experiment [11] was “inactive” throughout.
